Measured values as given in the supplement of paper PMC11732987, “Enantioselective OTUD7B fragment discovery through chemoproteomics screening and high-throughput optimisation” (Communications Chemistry, 2025).

How the values were obtained:
Assay in all cases: log2 ratio of Biotin-Ahx-Ub-VS probe labelling (fragment/DMSO); higher = less target engagement (more negative = stronger competition), active = hit call of the paper (q ≤ 0.05, log2 ratio ≤ -1)
Settings in all cases: compound concentration: 200 uM; treatment time: 3 h
OTUD6B = target: T1, OTUD6B (UniProt Q8N6M0)
T1 sequence (whole entry): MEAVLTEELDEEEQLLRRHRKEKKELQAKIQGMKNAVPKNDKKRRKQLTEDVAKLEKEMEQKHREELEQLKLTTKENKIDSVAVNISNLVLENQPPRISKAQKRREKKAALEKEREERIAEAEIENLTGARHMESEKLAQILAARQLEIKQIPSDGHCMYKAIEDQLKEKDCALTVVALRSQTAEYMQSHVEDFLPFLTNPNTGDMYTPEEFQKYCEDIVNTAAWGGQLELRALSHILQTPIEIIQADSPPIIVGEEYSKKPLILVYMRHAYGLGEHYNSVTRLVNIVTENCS
Procedure, shortened: (§1)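 Labelling with Biotin-Ahx-Ub-VS (0.5 µM final, 1 h) followed a 3 h triplicate treatment of HEK293T lysate (495 µg per sample, Tris/CHAPS/IGEPAL buffer with protease inhibitors) with fragment at 200 µM or vehicle. Labelled DUBs were NeutrAvidin-enriched, digested with LysC and trypsin, and run by diaPASEF LC-MS/MS. The values, average log2 fragment/vehicle ratios by unpaired t-test, come from global-median-normalised Spectronaut label-free quantities. Proteins with ≥2 unique peptides were used.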

OTUD7B = target: T2, OTUD7B (UniProt Q6GQQ9)
T2 sequence (whole entry): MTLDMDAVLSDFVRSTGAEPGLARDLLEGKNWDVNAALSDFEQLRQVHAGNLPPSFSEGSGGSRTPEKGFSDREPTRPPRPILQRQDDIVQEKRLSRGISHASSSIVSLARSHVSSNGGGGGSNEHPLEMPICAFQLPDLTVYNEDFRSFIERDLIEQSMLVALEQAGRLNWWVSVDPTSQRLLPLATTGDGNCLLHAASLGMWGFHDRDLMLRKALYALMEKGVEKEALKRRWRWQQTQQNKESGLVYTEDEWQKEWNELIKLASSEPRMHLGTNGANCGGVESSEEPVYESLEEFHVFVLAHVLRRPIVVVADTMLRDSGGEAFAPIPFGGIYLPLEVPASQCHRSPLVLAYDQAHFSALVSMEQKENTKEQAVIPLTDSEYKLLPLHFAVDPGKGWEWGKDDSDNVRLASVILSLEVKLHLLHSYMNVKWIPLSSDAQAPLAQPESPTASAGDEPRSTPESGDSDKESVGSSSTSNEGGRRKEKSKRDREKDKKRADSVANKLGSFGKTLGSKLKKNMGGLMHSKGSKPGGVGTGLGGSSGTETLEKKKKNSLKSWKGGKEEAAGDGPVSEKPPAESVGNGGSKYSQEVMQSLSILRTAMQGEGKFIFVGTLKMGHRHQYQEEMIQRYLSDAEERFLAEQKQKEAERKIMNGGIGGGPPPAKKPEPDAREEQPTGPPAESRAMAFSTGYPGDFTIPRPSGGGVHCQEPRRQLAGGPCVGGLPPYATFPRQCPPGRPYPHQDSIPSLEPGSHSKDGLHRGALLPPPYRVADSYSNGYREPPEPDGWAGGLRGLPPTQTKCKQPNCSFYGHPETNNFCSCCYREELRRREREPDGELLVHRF
Procedure, shortened: as §1

PRPF8 = PRPF8 (UniProt Q6P2Q9)
Procedure, shortened: as §1

PSMD7 = target: T3, PSMD7 (UniProt P51665)
T3 sequence (whole entry): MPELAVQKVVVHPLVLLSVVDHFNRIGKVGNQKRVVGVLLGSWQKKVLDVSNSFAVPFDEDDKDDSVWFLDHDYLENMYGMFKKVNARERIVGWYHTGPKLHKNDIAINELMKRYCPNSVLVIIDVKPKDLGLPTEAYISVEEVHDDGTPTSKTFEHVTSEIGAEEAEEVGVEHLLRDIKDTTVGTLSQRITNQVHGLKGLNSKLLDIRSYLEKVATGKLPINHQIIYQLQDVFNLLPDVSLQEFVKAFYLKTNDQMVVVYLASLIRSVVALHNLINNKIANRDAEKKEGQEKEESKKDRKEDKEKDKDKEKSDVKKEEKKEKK
Procedure, shortened: as §1

UCHL1 = UCHL1 (UniProt P09936)
Chain of UCHL1 (P09936 whole entry, looked up): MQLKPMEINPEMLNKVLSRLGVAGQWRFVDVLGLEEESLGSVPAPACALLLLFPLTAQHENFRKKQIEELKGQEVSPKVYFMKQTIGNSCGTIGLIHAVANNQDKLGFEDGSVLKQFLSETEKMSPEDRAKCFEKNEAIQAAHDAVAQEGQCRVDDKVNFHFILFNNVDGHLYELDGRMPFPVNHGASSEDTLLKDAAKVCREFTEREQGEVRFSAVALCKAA
Procedure, shortened: as §1

UCHL3 = target: T4, UCHL3 (UniProt P15374)
T4 sequence (whole entry): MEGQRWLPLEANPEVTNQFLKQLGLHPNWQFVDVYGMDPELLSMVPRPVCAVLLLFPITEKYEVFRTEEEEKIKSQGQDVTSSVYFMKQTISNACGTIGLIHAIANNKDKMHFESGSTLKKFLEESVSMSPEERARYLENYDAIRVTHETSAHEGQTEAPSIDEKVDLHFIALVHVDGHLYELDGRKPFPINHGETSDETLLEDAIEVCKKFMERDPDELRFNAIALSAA
Procedure, shortened: as §1

UCHL5 = target: T5, UCHL5 (UniProt Q9Y5K5)
T5 sequence (whole entry): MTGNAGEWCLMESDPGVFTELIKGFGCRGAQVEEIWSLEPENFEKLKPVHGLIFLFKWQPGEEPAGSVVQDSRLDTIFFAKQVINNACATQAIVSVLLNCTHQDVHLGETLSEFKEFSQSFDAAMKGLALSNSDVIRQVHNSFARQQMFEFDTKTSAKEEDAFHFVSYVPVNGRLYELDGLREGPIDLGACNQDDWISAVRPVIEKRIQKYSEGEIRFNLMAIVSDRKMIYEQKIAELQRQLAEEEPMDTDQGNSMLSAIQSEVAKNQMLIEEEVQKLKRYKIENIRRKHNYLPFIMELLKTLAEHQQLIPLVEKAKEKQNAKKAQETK
Procedure, shortened: as §1

USP10 = USP10 (UniProt Q14694)
Chain of USP10 (Q14694 whole entry): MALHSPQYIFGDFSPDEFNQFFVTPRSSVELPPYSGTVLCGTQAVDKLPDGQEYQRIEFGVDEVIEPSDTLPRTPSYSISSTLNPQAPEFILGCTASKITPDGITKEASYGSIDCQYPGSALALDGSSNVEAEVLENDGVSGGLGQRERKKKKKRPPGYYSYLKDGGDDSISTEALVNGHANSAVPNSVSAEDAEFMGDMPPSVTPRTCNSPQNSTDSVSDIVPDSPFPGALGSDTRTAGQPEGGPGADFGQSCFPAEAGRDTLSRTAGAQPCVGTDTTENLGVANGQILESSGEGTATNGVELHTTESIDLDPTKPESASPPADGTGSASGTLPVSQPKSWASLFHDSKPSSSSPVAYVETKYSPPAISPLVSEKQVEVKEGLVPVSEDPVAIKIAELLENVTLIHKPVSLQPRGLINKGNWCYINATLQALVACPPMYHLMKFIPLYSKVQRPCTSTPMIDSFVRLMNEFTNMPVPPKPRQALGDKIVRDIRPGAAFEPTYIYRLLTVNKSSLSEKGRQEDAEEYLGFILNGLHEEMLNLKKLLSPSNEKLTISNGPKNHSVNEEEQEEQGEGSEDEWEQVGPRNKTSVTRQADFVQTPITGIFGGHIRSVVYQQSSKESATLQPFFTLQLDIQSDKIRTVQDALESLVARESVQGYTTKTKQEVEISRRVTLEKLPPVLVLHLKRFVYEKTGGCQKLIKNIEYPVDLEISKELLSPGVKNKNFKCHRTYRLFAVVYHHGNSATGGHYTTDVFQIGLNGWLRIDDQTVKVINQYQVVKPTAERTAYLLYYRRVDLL
Procedure, shortened: as §1

USP15 = target: T6, USP15 (UniProt Q9Y4E8)
T6 sequence (whole entry): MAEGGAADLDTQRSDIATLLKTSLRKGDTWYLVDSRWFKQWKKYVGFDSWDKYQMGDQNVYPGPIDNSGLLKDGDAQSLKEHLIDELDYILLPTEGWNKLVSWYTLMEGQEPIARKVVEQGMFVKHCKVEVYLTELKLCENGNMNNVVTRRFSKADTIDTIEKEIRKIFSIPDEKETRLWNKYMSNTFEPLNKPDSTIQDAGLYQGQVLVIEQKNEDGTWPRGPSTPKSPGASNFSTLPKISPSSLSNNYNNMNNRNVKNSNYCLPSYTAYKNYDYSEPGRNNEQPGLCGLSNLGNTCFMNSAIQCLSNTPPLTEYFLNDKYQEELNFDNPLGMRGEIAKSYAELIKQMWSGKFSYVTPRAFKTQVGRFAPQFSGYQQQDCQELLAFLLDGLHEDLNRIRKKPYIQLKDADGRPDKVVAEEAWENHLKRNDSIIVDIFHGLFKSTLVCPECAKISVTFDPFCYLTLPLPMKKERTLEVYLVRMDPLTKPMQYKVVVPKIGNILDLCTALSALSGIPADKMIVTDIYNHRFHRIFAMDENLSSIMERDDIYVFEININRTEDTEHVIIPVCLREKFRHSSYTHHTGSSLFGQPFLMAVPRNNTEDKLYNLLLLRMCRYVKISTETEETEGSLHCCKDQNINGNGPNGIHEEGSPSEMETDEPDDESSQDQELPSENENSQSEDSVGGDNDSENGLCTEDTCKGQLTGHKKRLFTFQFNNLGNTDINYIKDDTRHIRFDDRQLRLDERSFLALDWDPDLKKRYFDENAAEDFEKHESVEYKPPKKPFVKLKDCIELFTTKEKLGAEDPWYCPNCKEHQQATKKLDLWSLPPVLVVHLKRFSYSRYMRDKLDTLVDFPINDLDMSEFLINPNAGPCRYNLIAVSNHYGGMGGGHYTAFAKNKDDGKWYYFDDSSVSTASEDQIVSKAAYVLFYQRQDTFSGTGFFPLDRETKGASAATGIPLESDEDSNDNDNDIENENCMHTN
Procedure, shortened: as §1

USP16 = USP16 (UniProt Q9Y5T5)
Chain of USP16 (Q9Y5T5 whole entry, looked up): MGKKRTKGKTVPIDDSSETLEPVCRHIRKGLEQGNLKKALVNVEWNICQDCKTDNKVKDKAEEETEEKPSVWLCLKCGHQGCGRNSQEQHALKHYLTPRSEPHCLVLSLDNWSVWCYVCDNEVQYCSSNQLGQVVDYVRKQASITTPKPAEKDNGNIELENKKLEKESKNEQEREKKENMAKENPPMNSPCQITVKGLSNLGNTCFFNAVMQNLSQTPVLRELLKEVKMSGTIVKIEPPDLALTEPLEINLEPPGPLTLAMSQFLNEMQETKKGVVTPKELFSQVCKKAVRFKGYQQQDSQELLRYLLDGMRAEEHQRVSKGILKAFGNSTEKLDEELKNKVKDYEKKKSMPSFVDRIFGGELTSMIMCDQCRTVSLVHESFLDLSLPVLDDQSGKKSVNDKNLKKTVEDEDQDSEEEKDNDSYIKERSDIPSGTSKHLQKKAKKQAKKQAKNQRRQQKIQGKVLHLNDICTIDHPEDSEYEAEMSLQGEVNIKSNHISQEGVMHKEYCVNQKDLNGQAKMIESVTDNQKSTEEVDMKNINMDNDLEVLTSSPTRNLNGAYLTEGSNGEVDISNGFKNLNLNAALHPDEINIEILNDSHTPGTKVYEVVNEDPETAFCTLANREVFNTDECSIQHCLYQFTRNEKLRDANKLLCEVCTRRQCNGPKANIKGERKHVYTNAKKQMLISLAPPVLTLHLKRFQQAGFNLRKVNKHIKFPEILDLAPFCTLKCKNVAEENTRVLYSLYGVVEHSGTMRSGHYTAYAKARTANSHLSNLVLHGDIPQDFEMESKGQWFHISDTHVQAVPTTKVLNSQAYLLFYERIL
Procedure, shortened: as §1

Measured: log2 ratio of Biotin-Ahx-Ub-VS probe labelling

Cc1ccc2nnc(CNC(=O)CCl)n2c1
inactive: OTUD6B 0.146 | OTUD7B -0.395 | PRPF8 0.153 | PSMD7 0.238 | UCHL3 0.34 | UCHL5 -0.0479 | USP10 -0.0942 | USP15 -0.0934 | USP16 -0.0611
active: UCHL1 -1
